{"source": "the supplement of paper PMC4894684", "note": "Counter-ions that a name gives are not always drawn. ± gives the standard deviation of the averaged measurements. Screen size: about 1,000 compounds; about 15 (2%) showed an effect of 50% or more. The sample as a whole holds a higher share of strong results than the screen did."}
{"test_system": "HFF", "assay": "uninfected host cell viability relative to vehicle control; higher = less host cell toxicity", "conditions": "5 µM; 72 h; oxygen 21 %", "units": {"uninfected host cell viability": "%"}}
{"smiles": "C[C@H]1CCC/C=C/[C@@H]2C[C@H](O)C[C@H]2[C@H](O)/C=C/C(=O)O1", "note": "[Brefeldin A]", "uninfected host cell viability": "45.4 ± 4"}
{"smiles": "C[C@@]12C(=O)OC(=O)[C@]1(C)[C@H]1CC[C@@H]2O1", "note": "[Cantharidin]", "uninfected host cell viability": "19.7 ± 1.6"}
{"smiles": "N[C@H](C(=O)O)c1cc(O)no1", "note": "[Ibotenic acid]", "uninfected host cell viability": "85 ± 3.7"}
{"smiles": "O=C1NC(=O)c2c1c1c3ccccc3n3c1c1c2c2ccccc2n1[C@H]1CC[C@@H]3O1", "uninfected host cell viability": "39.2 ± 11"}
{"smiles": "O=C1NC(=O)c2c1c1c3ccccc3[nH]c1c1[nH]c3ccccc3c21", "note": "[Arcyriaflavin A]", "uninfected host cell viability": "83.56 ± 0.33"}
{"smiles": "N#Cc1ccc(N2CCN(C(=O)COc3ccc4[nH]cc(CCN)c4c3)CC2)cc1", "note": "[Donitriptan hydrochloride]", "uninfected host cell viability": "98.31 ± 0.13"}
{"smiles": "NCCc1c[nH]c2ccc(C(N)=O)cc12", "note": "[5-Carboxamidotryptamine maleate]", "uninfected host cell viability": "91.33 ± 0.078"}
{"smiles": "CC(=O)[C@H]1CC[C@H]2[C@@H]3CC[C@H]4C[C@](C)(O)CC[C@]4(C)[C@H]3CC[C@]12C", "note": "[Ganaxolone]", "uninfected host cell viability": "95 ± 1.5"}
{"smiles": "O=C1/C(=C/c2ccccc2)C[C@@]2(O)[C@H]3Cc4ccc(O)c5c4[C@@]2(CCN3CC2CC2)[C@H]1O5", "note": "[BNTX maleate]", "uninfected host cell viability": "22.2 ± 1.1"}
{"smiles": "Cc1[nH]c2ccc(Cl)cc2c1C1=CCNCC1", "uninfected host cell viability": "75.1 ± 2"}
{"smiles": "c1ccc2c(c1)[I+]c1ccccc1-2", "note": "[Diphenyleneiodonium chloride]", "uninfected host cell viability": "30.8 ± 3.4"}
{"smiles": "C[C@@H](N)Cc1cnc[nH]1", "note": "[(R)-(-)- α-Methylhistamine dihydrobromide]", "uninfected host cell viability": "89.841 ± 0.031"}
{"smiles": "NC(=S)N/N=C/c1coc2ccccc2c1=O.[Cl][Cu][Cl]", "uninfected host cell viability": "98.2 ± 1.8"}
{"smiles": "Oc1ccc2c3c1O[C@H]1c4[nH]c5ccccc5c4C[C@@]4(O)[C@@H](C2)N(CC2CC2)CC[C@]314", "note": "[Naltrindole hydrochloride]", "uninfected host cell viability": "81.09 ± 0.49"}
{"smiles": "O=[N+]([O-])c1cc(O)c(O)c([N+](=O)[O-])c1", "uninfected host cell viability": "95.7 ± 4.9"}
{"smiles": "CN1Cc2ccccc2[C@@H]2c3cccc4[nH]cc(c34)C[C@H]21", "uninfected host cell viability": "86.3 ± 3.7"}
{"smiles": "CCOC(=O)c1ncc2[nH]c3ccc(OCc4ccccc4)cc3c2c1COC", "uninfected host cell viability": "103 ± 4.4"}
{"smiles": "O[C@H]1[C@H](O)[C@@H](O)CN2CC[C@H](O)[C@H]12", "note": "[Castanospermine]", "uninfected host cell viability": "82.95 ± 0.65"}
{"smiles": "CC(C)C[C@@H](N)C1(c2ccc(Cl)cc2)CCC1", "uninfected host cell viability": "91.72 ± 0.29"}
{"smiles": "CCN(CC)CCO[C@H]1CC[C@@]2(C)C(=CC[C@@H]3[C@@H]2CC[C@]2(C)C(=O)CC[C@@H]32)C1", "uninfected host cell viability": "104 ± 3.5"}
{"smiles": "c1ccc(CC(c2ccccc2)N2CCCCC2)cc1", "note": "(racemic) [(±)-1-(1,2-Diphenylethyl)piperidine maleate]", "uninfected host cell viability": "89.8 ± 6.6"}
{"smiles": "COC1(C[S@+]([O-])c2ccccc2)CCN(CCc2c[nH]c3ccc(F)cc23)CC1", "uninfected host cell viability": "80.8 ± 2.7"}
{"smiles": "NC1(c2ccccc2Cl)CCCCC1=O", "note": "(stereo not given) [Norketamine hydrochloride]", "uninfected host cell viability": "97.41 ± 0.47"}
{"smiles": "Oc1ccc2c3c1O[C@H]1c4[nH]c5c(c4C[C@@]4(O)[C@@H](C2)N(CC2CC2)CC[C@]314)C[C@@]1(O)[C@H]2Cc3ccc(O)c4c3[C@@]1(CCN2CC1CC1)[C@H]5O4", "note": "[nor-Binaltorphimine dihydrochloride]", "uninfected host cell viability": "85.23 ± 0.22"}
{"smiles": "CC(C)NCC(O)c1ccc(N)c(C#N)c1", "note": "(stereo not given) [Cimaterol]", "uninfected host cell viability": "84.5 ± 2.1"}
